Experimental data from PubChem BioAssay AID1117264 (The Scripps Research Institute Molecular Screening Center, 2014).
The campaign covered roughly 89,000 compounds. About 440 (0.49%) were called active. The entries come from a sample that favours actives as a whole. Unmarked numbers belong to inactive results.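 How the source made its calls: active means inhibition above the mean inhibition across all screened compounds plus 3 SD (cut at about 11% in these data); inactive means the rest.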

The molecules below were run against RNA-editing ligase 1, mitochondrial (Trypanosoma brucei brucei) (UniProt P86926) (assay: T. brucei editing ligase REL1 blockade – biochemical, FRET fluorescence, primary screen (AID 1117264;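 further: 0% = plate median of test wells and 100% = NSC42067 control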)). Conditions: TbREL1 RNA ligation, at 9.66 µM, stronger effect = higher value.
Sequence of RNA-editing ligase 1, mitochondrial (Trypanosoma brucei brucei) (P86926 whole entry, looked up): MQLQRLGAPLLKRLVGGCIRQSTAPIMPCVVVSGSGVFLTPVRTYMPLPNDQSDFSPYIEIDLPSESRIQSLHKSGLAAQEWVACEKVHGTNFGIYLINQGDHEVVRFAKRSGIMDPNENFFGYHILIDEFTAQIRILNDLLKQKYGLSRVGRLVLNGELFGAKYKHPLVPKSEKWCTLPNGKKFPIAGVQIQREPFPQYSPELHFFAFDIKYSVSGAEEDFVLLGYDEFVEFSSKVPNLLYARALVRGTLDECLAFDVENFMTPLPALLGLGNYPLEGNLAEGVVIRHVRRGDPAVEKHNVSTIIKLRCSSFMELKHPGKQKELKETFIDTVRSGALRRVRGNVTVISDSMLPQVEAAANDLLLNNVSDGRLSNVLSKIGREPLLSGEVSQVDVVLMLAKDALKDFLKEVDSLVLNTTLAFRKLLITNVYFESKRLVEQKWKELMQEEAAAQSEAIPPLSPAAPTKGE

SMILES	inhibition
CSc1ccc(C(=O)C2CCCN(Cc3ccn[nH]3)C2)cc1 (stereo not given)	0.96%
COc1cccc(-c2nc3ccc(N4CCN(C)CC4)cc3[nH]2)c1	5.54%
CC1CCCCN1Cc1cccnc1 (stereo not given)	13.3% (active)
CN1CCN(c2cc(N3CCNCC3)ccc2[N+](=O)[O-])CC1	13.9% (active)
Cc1cccc(NC(=O)N2CC3CC(C2)c2cccc(=O)n2C3)c1 (stereo not given)	3.86%
COc1cc(C(=O)N2Cc3ccc(Br)cc3-n3nncc3C2)cc(OC)c1OC	2.36%
COC(=O)C1=C(c2ccc(F)cc2OCc2ccccc2)C[C@@H]2CC[C@H]1N2C(=O)NCc1ccc(C(C)(C)C)cc1	-1.57%
COC(=O)C1=C(c2ccccc2OCc2ccccc2)C[C@@H]2CC[C@H]1N2C(=O)NCc1ccc(OC)cc1	-0.93%
COc1ccc(-n2nnnc2C(c2cccc3ccccc23)N2CCC(n3c(=O)[nH]c4ccccc43)CC2)cc1 (stereo not given)	-2.29%
COc1ccc(-c2nn(CCC#N)cc2C(=O)O)cc1	-2.19%
O=c1[nH]c2ccccc2n1C1CCN(C(c2ccccc2)c2nnnn2Cc2ccccc2)CC1 (stereo not given)	23.1% (active)
CCOC(=O)CNC(=O)N1Cc2cc(N3CCCCC3)ccc2-n2nncc2C1	2.4%
CN1CCN(C(=S)SCC(=O)Nc2ccc(Cl)cc2C(=O)c2ccccc2)CC1	2.78%
CCOP(=O)(OCC)C(NC(=O)NC)C(N)=O (stereo not given)	2.84%
CCC(=NCCc1ccccc1)c1c(O)n(C2CCCCC2)c(=O)[nH]c1=O	-0.24%
